PubChem BioAssay AID493011 (Sanford-Burnham Center for Chemical Genomics, 2011)
About 1,400 (0.42%) of roughly 330,000 compounds were called active. The sample as a whole holds a higher share of actives than the screen did. Unmarked numbers belong to inactive results.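 Rule for the calls: active = at least 40% inhibition at 20 µM here, with at most 30% in a related deaminase screen; inactive = the rest.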

Each molecule was assayed against DNA dC->dU-editing enzyme APOBEC-3A (Homo sapiens) (UniProt P31941) (assay: blockers of A3A cytidine deamination on DNA – biochemical, FAM/TAMRA oligo cleavage fluorescence, selectivity assay for APOBEC3G inhibitor project, primary screen (AID 493011;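 note: plate controls were A3A with DMSO for no effect and wells lacking A3A enzyme for full effect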)). Conditions: recombinant A3A, FAM/TAMRA ssDNA deamination fluorescence; at 20 µM; active compounds read high.
Chain of DNA dC->dU-editing enzyme APOBEC-3A (Homo sapiens) (P31941 whole entry, looked up): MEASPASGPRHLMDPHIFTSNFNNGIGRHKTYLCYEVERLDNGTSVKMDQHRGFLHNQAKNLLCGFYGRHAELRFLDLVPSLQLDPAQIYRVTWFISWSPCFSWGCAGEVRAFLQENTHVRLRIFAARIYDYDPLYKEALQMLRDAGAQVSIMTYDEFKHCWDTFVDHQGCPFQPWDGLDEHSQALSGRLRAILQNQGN
Molecule O=C(CCC1CCCCC1)Nc1cc(C(F)(F)F)ccc1N1CCOCC1 has an inhibition of 1.06%.
With COc1ccccc1N1CCN(C(=O)CCS(=O)(=O)c2ccc3c(c2)NC(=O)C(C)S3)CC1 (configuration not stated) the inhibition was 0.853%.
Cc1cccc(N2C(=O)N3[C@H](c4ccc(F)cc4)[C@@H]4C(=O)N(C5CCCCC5)C(=O)[C@@H]4[C@]3(Cc3ccccc3)C2=O)c1 was tested, and the inhibition was 0.21%.
CCN1C(=O)N[C@@H](c2ccccc2)[C@H](C(C)=O)[C@H]1C was tested, and the inhibition was -2%.
Molecule CCN1C(=NCCc2cccnc2)N[C@@H](c2ccccc2)C(C(=O)OC)=C1C has an inhibition of 67.6%.
For CCN1C(=NCCc2cccnc2)N[C@@H](c2ccccc2)[C@H](C(=O)OC)[C@H]1C, the inhibition was 68.2% (active).
Work on CC1=C(C(N)=O)C(c2sccc2C)n2nnnc2N1 (configuration not stated) yielded an inhibition of 0.148%.
Cc1cc(Cl)ccc1C(=O)C1CCCN(C(=O)c2nonc2C)C1 (configuration not stated) was tested, and the inhibition was -5.04%.
For Cc1cc(/C=N/NC(=O)CC2(C)OCCO2)c(C)n1-c1ccc(Cl)c(Cl)c1, the inhibition was 56.8% (active).
For Cc1ccccc1-n1c(C)cc(/C=N/NC(=O)c2ccc(CN3CCOCC3)cc2)c1C, the inhibition was 0.38%.
Cc1cc(=O)cc(C)n1-c1ccc(Cl)c(Cl)c1 was tested, and the inhibition was 1.75%.
CCOc1ccc(S(=O)(=O)Nc2ccncc2)c(C)c1C gave an inhibition of -0.833%.
Cc1ccc(CSc2nsc(C)c2C#N)cc1 gave an inhibition of -2.03%.
With O=C(N/N=C/C=C/c1ccccc1)C1CC1(c1ccccc1)c1ccccc1 (configuration not stated) the inhibition was 1.87%.
For CC(/C=C/c1ccco1)=N/NC(=O)C1COc2ccccc2O1 (configuration not stated), the inhibition was -6.53%.
CC1(C)CC(N2CCN(C(c3ccccc3)c3ccccc3)CC2)=CC(=[N+]2CCCCC2)C1 was tested, and the inhibition was 57.4% (active).
Work on CCN1C(=O)N[C@@H](CCc2ccccc2)C(C(=O)OC)=C1C yielded an inhibition of -3.29%.
Cc1nnsc1S(=O)(=O)Cc1ccccc1Cl showed an inhibition of -0.082%.
For C[n+]1ccc(C(=O)NCc2ccccc2)cc1, the inhibition was 77.2% (active).
With COc1ccc(C(=O)NNc2cc(C)nc(NNC(=O)c3ccc(OC)cc3)n2)cc1 the inhibition was 1.15%.
Cc1csc(SCC(=O)Nc2sccc2C#N)n1 was tested, and the inhibition was 67.3% (active).
Molecule CC(=O)c1sc2nc(SCC(=O)N3CCCCC3)[nH]c(=O)c2c1C has an inhibition of 2.37%.
For O=C(CN1C(=O)c2cccc3cccc(c23)C1=O)N1CCCCC1, the inhibition was -1.16%.
CCN(C(=O)COc1cccnc1[N+](=O)[O-])C1CCS(=O)(=O)C1 (configuration not stated) gave an inhibition of 0.474%.
Work on NC(=O)c1ncc(C(F)(F)F)cc1Oc1ccc(F)cc1 yielded an inhibition of 2.03%.
With COc1ccc(C2C3=C(OC(C)=O)c4ccccc4C3=Nc3c2c(=O)n(C)c(=O)n3C)cc1 (configuration not stated) the inhibition was -1.29%.
With CC(C)Oc1ccc(C(CC(=O)N2CCOCC2)C(C)C)cc1 (configuration not stated) the inhibition was 2.91%.
CC(C)COP(=O)(c1ccc(N(C)C)cc1)C(Nc1ccccc1)c1cccnc1 (configuration not stated) showed an inhibition of -0.443%.
With CCCn1nnnc1NCc1ccc(OC)cc1 the inhibition was -5.24%.
COc1ccccc1N(C)S(=O)(=O)c1ccc(Cl)c(C(=O)N2CCC(C(N)=O)CC2)c1 gave an inhibition of 1.46%.
For CCOc1ccc(C(=O)NCC(=O)N2CCCCCCC2)cc1OCC, the inhibition was -0.114%.
For CCCCCCn1c(SCC(=O)c2ccccc2)nc2c1c(=O)[nH]c(=O)n2C, the inhibition was -3.65%.
Work on COc1c(C(=O)N2CCCC2)ccc2ccccc12 yielded an inhibition of 1.55%.
With O=C(c1ccc(S(=O)(=O)NCc2ccco2)cc1)N1CCN(c2ccccc2)CC1 the inhibition was -1.4%.
Molecule CCN(CC(=O)Nc1cc(Cl)ccc1C)C(=O)Cn1c(=O)cnc2ccccc21 has an inhibition of 10.7%.
With CCCCNC(=O)CCn1nc(-c2ccc(Cl)cc2)ccc1=O the inhibition was -0.453%.
CN(CCOc1ccc(Br)cc1)CC(=O)Nc1cccc(S(=O)(=O)NC2=NCCC2)c1 gave an inhibition of -4.16%.
NS(=O)(=O)c1cc(C(=O)OCC(=O)NNC(=O)c2ccccc2)ccc1Cl was tested, and the inhibition was 76% (active).
With CCOc1cc(C)c(S(=O)(=O)NCc2ccccn2)cc1C the inhibition was -6.13%.
CCN(C(=O)COc1ccc(C(=O)c2ccccc2)cc1)c1ccccc1 gave an inhibition of -0.203%.
O=C(COC(=O)c1ccccc1O)NCc1ccco1 was tested, and the inhibition was 32.8%.
In the case of COc1cccc(NC(=O)CCNS(=O)(=O)c2ccc3c(c2)oc(=O)n3C)c1, the inhibition is reported as -2.44%.
COc1cc(C)c(Cl)cc1S(=O)(=O)n1ccnc1 showed an inhibition of -3.09%.
Nc1ccc(C(=O)NCc2ccccc2)cc1 showed an inhibition of 5.23%.
With CCS(=O)(=O)c1ccc(-c2cccc(NC(=O)c3ccc(Br)o3)c2)nn1 the inhibition was 95.4% (active).
Work on CCC(=O)c1ccc(OCC(O)CN2CC(C)OC(C)C2)cc1 (configuration not stated) yielded an inhibition of 0.408%.
For Cc1ccc(C2=C/C(=C\c3cccnc3)C(=O)O2)cc1, the inhibition was 42.5% (active).
